Screening results: PubChem BioAssay, several laboratories
An excerpt weighted towards active compounds, which were near 2.2% of everything screened.
Myeloid diff 2 = promotes myeloid progenitor differentiation | ER-HoxA9 myeloid progenitors, lysozyme-GFP differentiation, flow cytometry | calls only at 10 µM | hit rate 1% among 360,000 | AID 624256;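 active = normalized GFP-positive differentiation at or above the plate's own cutoff, the solvent-only control mean plus 3 SD; inconclusive = no clear call, values can overlap the other calls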;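 also: cells exposed to compound for four days before flow analysis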
CRFR2-BP antag = CRF-BP/CRF-R2 complex antagonism; HEK293 CRF-R2/CRF-BP, CRF-induced calcium fluorescence; inhibition, % at 11.8 µM; hit rate 0.59% among 350,000; AID 588475;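 active = inhibition of the ligand-induced calcium signal above about 50% at the single tested concentration, limit read from the data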
CRFR2-BP ag = agonists of human CRF-binding protein/CRF-R2 receptor complex; activation, % at 13.2 µM; HEK293 CRF-R2/CRF-BP, calcium dye fluorescence (FLIPR); percent of saturating CRF peptide response; AID 588473; hit rate 0.46% among 350,000;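 active = activation of at least 50%, plus an integration ratio under a set limit after plate pattern correction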;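 also: plate controls were neutral control wells without compound for no effect and CRF at EC100 for full effect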
RTF Ca sens act = cardiac RTF calcium sensitization; P19429+P45379; IANBD-labeled TnC RTF fluorescence at EC20 calcium; 0% EC20 calcium, 100% full calcium; activation, % at 7.2 µM; hit rate 0.24% among 340,000; AID 493008;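 active = activation above the mean over all tested compounds plus 3 SD, cut at about 30% in these data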;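 also: rise in fluorescence read as greater calcium sensitivity of cardiac thin filaments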
Cardiac RTF inh = cardiac RTF calcium desensitization; AID 493244; inhibition, % at 7.15 µM; IANBD-labeled cardiac RTF, Ca2+ fluorescence; P19429+P45379; hit rate 0.12% among 340,000;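 active = inhibition above the mean inhibition of all tested compounds plus 3 SD, cut at about 17% in these data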;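 also: assay run at fixed EC70 calcium of 1.6 mM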
Numbers without * were called inactive.

How did O=[N+]([O-])c1ccccc1-c1ccc(CN2CCN(c3ccccc3)CC2)o1 do in these assays?
Myeloid diff 2: inactive; CRFR2-BP antag: -3.3; CRFR2-BP ag: -0.9; RTF Ca sens act: -5.3; Cardiac RTF inh: 1.2

Results for N#CCC(=O)Nc1ccc(C(=O)OCC(=O)NCCCc2ccccc2)cc1 ?
Myeloid diff 2: inactive; CRFR2-BP antag: 14.5; CRFR2-BP ag: 0.5; RTF Ca sens act: 0.3; Cardiac RTF inh: -1.8

What do the screens show for `CC1=[N+]([O-])C(C)(C)N(O)C1(C)C`?
Myeloid diff 2: inactive; CRFR2-BP antag: -143.1; CRFR2-BP ag: 152.1*; RTF Ca sens act: -6.0; Cardiac RTF inh: -3.6

Results for CC1(c2ccc(OC(F)F)cc2)NC(=O)N(CC(=O)NC2CCCCC2)C1=O (stereo not drawn) ?
Myeloid diff 2: inactive; CRFR2-BP antag: -11.3; CRFR2-BP ag: 3.9; RTF Ca sens act: 13.2; Cardiac RTF inh: -3.0

What do the screens show for `FC(F)(F)c1nnc2sc(-c3ccncc3)nn12`?
Myeloid diff 2: inactive; CRFR2-BP antag: -0.7; CRFR2-BP ag: 0.7; RTF Ca sens act: 1.0; Cardiac RTF inh: -5.2

How did CC1=Nc2ccccc2/C1=C\c1nc(-c2ccc(F)cc2)oc1O do in these assays?
Myeloid diff 2: inactive; CRFR2-BP antag: -69.5; CRFR2-BP ag: 36.4; RTF Ca sens act: 83.9*; Cardiac RTF inh: -134.4

What do the screens show for `CCCc1ccc(OCc2ccc(C(=O)N/N=C/c3cccnc3)o2)cc1`?
Myeloid diff 2: active; CRFR2-BP antag: 11.1; CRFR2-BP ag: -1.7; RTF Ca sens act: -3.1; Cardiac RTF inh: -7.5

Results for C/C(=N\Nc1ccc([N+](=O)[O-])cc1)c1cc2ccccc2o1 ?
Myeloid diff 2: inactive; CRFR2-BP antag: -59.1; CRFR2-BP ag: 53.3*; RTF Ca sens act: 10.3; Cardiac RTF inh: -16.0

How did C/C(=N\NC(=O)c1cccc(Cl)c1)C1C(=O)c2ccccc2C1=O do in these assays?
Myeloid diff 2: inactive; CRFR2-BP antag: 85.0*; CRFR2-BP ag: 26.2; RTF Ca sens act: 6.7; Cardiac RTF inh: 4.6

Results for CCN(CC)C(=O)c1sc2nc(-c3cccs3)cc(-c3cccs3)c2c1N ?
Myeloid diff 2: active; CRFR2-BP antag: -19.5; CRFR2-BP ag: 5.9; RTF Ca sens act: 0.6; Cardiac RTF inh: -7.5

What do the screens show for `C=C1C(=O)C=C2CN(C(=O)c3ccccc3)[C@@](Cc3ccc(F)cc3)(C(=O)OC)[C@@H]12`?
Myeloid diff 2: active; CRFR2-BP antag: -80.7; CRFR2-BP ag: 30.8; RTF Ca sens act: 6.4; Cardiac RTF inh: 1.9

How did O=C(CSC1CN(C(c2ccccc2)c2ccccc2)C1)N/N=C/c1ccccc1 do in these assays?
Myeloid diff 2: inactive; CRFR2-BP antag: 11.5; CRFR2-BP ag: -1.4; RTF Ca sens act: 4.8; Cardiac RTF inh: -1.6

Results for O=S(=O)(c1cccc(Cl)c1)N1CN(CC2CCCO2)c2nc3ccccc3nc21 (stereo not drawn) ?
Myeloid diff 2: active; CRFR2-BP antag: 14.8; CRFR2-BP ag: 2.2; RTF Ca sens act: 1.1; Cardiac RTF inh: -3.8

What do the screens show for `COc1ccc(N2CCN(C(c3ccccc3)c3sc4nc(C)nn4c3O)CC2)cc1` (stereo not drawn)?
Myeloid diff 2: inactive; CRFR2-BP antag: -27.9; CRFR2-BP ag: 11.1; RTF Ca sens act: 3.1; Cardiac RTF inh: -4.2

What do the screens show for `Cc1cc(NC(=O)CCC(=O)N(CCC(C)C)C(C(=O)NCC2CCCO2)c2ccccc2C)no1` (stereo not drawn)?
Myeloid diff 2: inactive; CRFR2-BP antag: -1.3; CRFR2-BP ag: 0.0; RTF Ca sens act: -8.2; Cardiac RTF inh: -5.3

Results for O=C1c2ccccc2OC2(C=Cc3ccccc3O2)N1Cc1ccccc1 (stereo not drawn) ?
Myeloid diff 2: inactive; CRFR2-BP antag: 55.7*; CRFR2-BP ag: -0.6; RTF Ca sens act: 10.0; Cardiac RTF inh: -15.4

What do the screens show for `CCn1c(SCC(=O)NC(=O)c2ccccc2OC)nc2ccccc21`?
Myeloid diff 2: inactive; CRFR2-BP antag: -4.4; CRFR2-BP ag: 0.1; RTF Ca sens act: 1.1; Cardiac RTF inh: -2.0

What do the screens show for `Cc1ccc(C(=O)NCCN2CCC(n3c(=O)[nH]c4ccccc43)CC2)cc1F`?
Myeloid diff 2: inactive

Results for CCOC(=O)C1=C(C)C/C(=N\NC(=O)c2ccccc2O)CC1 ?
Myeloid diff 2: inactive; CRFR2-BP antag: 10.2; CRFR2-BP ag: -1.6; RTF Ca sens act: 2.2; Cardiac RTF inh: 3.5

Results for COc1ccccc1NS(=O)(=O)c1ccc(O)c(C(=O)OCC(=O)N2c3ccccc3CC2C)c1 (stereo not drawn) ?
Myeloid diff 2: active; CRFR2-BP antag: 13.9; CRFR2-BP ag: 1.1; RTF Ca sens act: 2.2; Cardiac RTF inh: -15.1

Results for COc1ccc(C(C(=O)NC2CCCCC2)N(Cc2cccs2)C(=O)Cc2c[nH]c3ccccc23)cc1OC (stereo not drawn) ?
Myeloid diff 2: inactive; CRFR2-BP antag: 52.5*; CRFR2-BP ag: 2.9; RTF Ca sens act: 0.5; Cardiac RTF inh: 0.3

Results for O=C(c1c[nH]c2ccccc12)C(Cl)c1ccccc1 (stereo not drawn) ?
Myeloid diff 2: inactive; CRFR2-BP antag: -8.7; CRFR2-BP ag: -0.8; RTF Ca sens act: -2.3; Cardiac RTF inh: -2.8

Results for O=[N+]([O-])c1ccc2ccn(C3OCC(O)C(O)C3O)c2c1 (stereo not drawn) ?
Myeloid diff 2: inactive; CRFR2-BP antag: -4.6; CRFR2-BP ag: 0.9; RTF Ca sens act: -1.2; Cardiac RTF inh: 13.6

Results for CCN(CC)c1ccc(C(=C2C=CC(=[N+](CC)CC)C=C2)c2ccccc2)cc1 ?
Myeloid diff 2: inconclusive; CRFR2-BP antag: -9.5; CRFR2-BP ag: 90.5*; RTF Ca sens act: 2.3; Cardiac RTF inh: -1.4

How did S=C(NCCN(C1CCCCC1)C1CCCC1)Nc1cccc(Cl)c1 do in these assays?
Myeloid diff 2: active; CRFR2-BP antag: -39.4; CRFR2-BP ag: 4.7; RTF Ca sens act: 5.8; Cardiac RTF inh: 4.2

Results for CC(=O)N1CCCc2ccc(NS(=O)(=O)c3ccc(C)c(C)c3)cc21 ?
Myeloid diff 2: active; CRFR2-BP antag: 6.2; CRFR2-BP ag: 0.2; RTF Ca sens act: 0.7; Cardiac RTF inh: -9.1

How did Cc1nnsc1-c1onc(C)c1C(=O)Nc1cc(Cl)cc(Cl)c1 do in these assays?
Myeloid diff 2: inactive; CRFR2-BP antag: -2.3; CRFR2-BP ag: -2.6; RTF Ca sens act: -0.9; Cardiac RTF inh: 0.0

Results for O=C1c2cccc3c(N4CCCCC4)ccc(c23)C(=O)N1c1ccc(O)cc1 ?
Myeloid diff 2: active; CRFR2-BP antag: -277.3; CRFR2-BP ag: 223.7*; RTF Ca sens act: 115.5*; Cardiac RTF inh: -194.4

Results for C(=Cc1c[nH]c2ccccc12)c1ccc2ccccc2n1 ?
Myeloid diff 2: active; CRFR2-BP antag: -55.0; CRFR2-BP ag: 25.4; RTF Ca sens act: 9.5; Cardiac RTF inh: -17.4

Results for CN(C)S(=O)(=O)c1ccc(C(=O)NNC(=O)C23CC4CC(CC(C4)C2)C3)cc1 ?
Myeloid diff 2: inactive; CRFR2-BP antag: -6.6; CRFR2-BP ag: -1.1; RTF Ca sens act: -0.6; Cardiac RTF inh: -1.9

What do the screens show for `Cc1ccc(Cn2nnc(C(=O)Nc3cccc(C)c3C)c2N)cc1`?
Myeloid diff 2: inactive; CRFR2-BP antag: -102.8; CRFR2-BP ag: 104.6*; RTF Ca sens act: 6.4; Cardiac RTF inh: -4.6
